We go through 59 sequences from publication PMC7819943, “Rice protein-binding microarrays: a tool to detect cis-acting elements near promoter regions in rice”.

The full ranking holds about 68,000 sequences; the median of “fluorescence intensity (a.u.)” is about 9,100, and the highest 2% start at about 16,000. The sample holds the highest values, similar sequences and a random draw of the others, so the mix is not that of the screen.

Sequence of OsWRKY34 (Q0JBA9 entry or part of it): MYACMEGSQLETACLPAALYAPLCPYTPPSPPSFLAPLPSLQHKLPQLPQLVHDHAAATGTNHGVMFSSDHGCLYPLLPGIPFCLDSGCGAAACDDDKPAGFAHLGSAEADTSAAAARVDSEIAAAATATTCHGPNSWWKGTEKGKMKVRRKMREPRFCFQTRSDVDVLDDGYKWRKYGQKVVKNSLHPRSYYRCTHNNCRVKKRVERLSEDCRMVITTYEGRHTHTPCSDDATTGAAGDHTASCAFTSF

The target in the assay is OsWRKY34 (Oryza sativa, UniProt Q0JBA9 1-250). Briefly: protein-binding microarray (RPBM); PBS, 2% BSA, 51.3 ng/ul salmon testes DNA, 50 uM zinc acetate, 200 nM TF, 25 C, 1 h; high values mean tight binding. Conditions: protein: recombinant; tags: N-terminal polyhistidine and DsRed monomer fusion (pET32a); label: CyDye5-dUTP incorporated in the synthesized complementary strand; 3' TTTTT single-stranded linker to array surface; dsDNA, one strand shown. A digest of the protocol:
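An Axon 4000B scanner gave the binding signal as per-feature fluorescence intensity in arbitrary units. This followed washing of a custom Agilent array that had been incubated for 1 h at 25 °C with 200 nM protein in PBS, 2% BSA, salmon testes DNA and 50 µM zinc acetate. The proteins were transcription factors fused at the N-terminus to polyhistidine and DsRed, expressed in E. coli BL21-CodonPlus and purified on Ni–NTA.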
As for “TGGCCGGAGAGGGGAGATGGGGAGATGGGGAGAGGGGAGGCGGAGTCACCTAGTGCAG”, the binding signal was 9420 fluorescence intensity (a.u.).
Regarding “GGAGGTGGAGGCGGCGGAGGAGGTGGTGGTGGAGGTGGAGCGGAGTCACCTAGTGCAG”, the binding signal was 17900 fluorescence intensity (a.u.).
To “GCCCCAACCTCGTCGCTACCCGCGAGCCTCGGCTTATCGACGGAGTCACCTAGTGCAG” belongs 65100 fluorescence intensity (a.u.); to “GCTGTACCAGTACTGACCGGGGTGGGGTGGCGGGAGCGGACGGAGTCACCTAGTGCAG”, 14600 fluorescence intensity (a.u.); to “ACCTTTCTCACTACACGCCATTCCGCTCGCGTCCAATTGTCGGAGTCACCTAGTGCAG”, 10100 fluorescence intensity (a.u.).
For the sequence “GATCATCTGTTCCACCCGCCACCCGCCACCCGCCACAATCCGGAGTCACCTAGTGCAG”, the binding signal was 13200 fluorescence intensity (a.u.).
As for “TTCCTCTTCTCTTCTCGTCTCTTGTAGTAGTATATATTTACGGAGTCACCTAGTGCAG”, the binding signal is 8430 fluorescence intensity (a.u.).
As to “TCTCTCTCTCTCTCTCTTCTCTTCTCTTTGTTTTCTTGTTCGGAGTCACCTAGTGCAG”, the binding signal was 9940 fluorescence intensity (a.u.).
In the case of “GCTCTCTTTCCGCTTCTACCCTCGTCACGTCCACGAAATCCGGAGTCACCTAGTGCAG”, the binding signal was 14900 fluorescence intensity (a.u.).
In the case of “GCTGACATAATTGCTTGTTGGGATTCTTGGGAGGAAATGGCGGAGTCACCTAGTGCAG” it was 8330 fluorescence intensity (a.u.); in that of “AACCCTCGCTTTCTTTGATAATCATTCCTAACTGCCTGGTCGGAGTCACCTAGTGCAG”, 8170 fluorescence intensity (a.u.).
With “ACACGCCCGCCCGCCGCCTCCACCGTCTCCGCTCGCCGCGCGGAGTCACCTAGTGCAG”, the binding signal was 10500 fluorescence intensity (a.u.).
Consider “TCTCCTCTCTCTCTCTTCTTCCCGGGGAGGCGGGGAGCGGCGGAGTCACCTAGTGCAG”, for which the binding signal is 11700 fluorescence intensity (a.u.).
In the case of “AATGTTTGACGCCGTTGACTTTTTTAAAAATGTTTGGCCGCGGAGTCACCTAGTGCAG” it was 29800 fluorescence intensity (a.u.).
Take “ATATTTGACGACGTTGATTTTTTTTAAATATGTTTGACCGCGGAGTCACCTAGTGCAG”: the binding signal was 9090 fluorescence intensity (a.u.).
With “AAATTTAAAGTAATTTGACTTTGAAAGTCAAAACTTGTAACGGAGTCACCTAGTGCAG”, the binding signal was 8600 fluorescence intensity (a.u.).
Consider “TCGTCGGTGGTGTGGGGAGGAGAAGATGGCCGGAGAGGAACGGAGTCACCTAGTGCAG”, for which the binding signal is 15000 fluorescence intensity (a.u.).
As to “TTACCTCGCGTACCCTCGCACCCGTCTCCCGCAGACAGATCGGAGTCACCTAGTGCAG”, the binding signal is 8480 fluorescence intensity (a.u.).
As to “AGGCAGGGTGGGTGGGTGGTGGGCTTGCTCGCTCCGCGTCCGGAGTCACCTAGTGCAG”, the binding signal is 19700 fluorescence intensity (a.u.).
“CAGCCACCTCTCCATCTTCTGTCCGTTCACCTCTCCGTAACGGAGTCACCTAGTGCAG”: the binding signal was 12600 fluorescence intensity (a.u.).
On to “CCACTGCATACCAACACCAACCACTGTACTAGCACTACTACGGAGTCACCTAGTGCAG”, for which the binding signal was 8980 fluorescence intensity (a.u.).
Consider “CAACATACAGGGAGTTTTTACCGGCCGCCCTCTACTCTCACGGAGTCACCTAGTGCAG”, for which the binding signal is 9800 fluorescence intensity (a.u.).
With “GTCACCCTTCACCACGGCCATCTTCTCCTCGCTCGCCGTCCGGAGTCACCTAGTGCAG”, the binding signal was 11200 fluorescence intensity (a.u.).
For “AAACAAACACAGAGCTTCTCTCCTCTGTTCTCCTTCTCTGCGGAGTCACCTAGTGCAG”, the binding signal was 8090 fluorescence intensity (a.u.).
To “TATAGTAGTATGGGTGGAGATTTATATTTTTCTCTCGATTCGGAGTCACCTAGTGCAG” belongs 8940 fluorescence intensity (a.u.).
To “TTTTTTCTGTTTTTTTCTTTCCGTATCTTTTTCAGTTTTTCGGAGTCACCTAGTGCAG” belongs 14200 fluorescence intensity (a.u.); to “TTGACTTTTTAACCAACGTTTGACTATTCGTCTTATTCAACGGAGTCACCTAGTGCAG”, 10100 fluorescence intensity (a.u.).
To “GCCCCGAGCGGGCCGAGCTCCCATCGTCTCATCGCCCCAACGGAGTCACCTAGTGCAG” belongs 11600 fluorescence intensity (a.u.); to “CGTACCTTCTCTGTTGAATCTCCTGTTCGCTTTTCTGTTACGGAGTCACCTAGTGCAG”, 9160 fluorescence intensity (a.u.).
As to “AGTGAACTTGGTTCTGTGGTTGCATGTATTTGGTGGAGGGCGGAGTCACCTAGTGCAG”, the binding signal is 9170 fluorescence intensity (a.u.).
To “GGACTCCTGATTTCTACTCTATTCCTATTCCACTAGCTTACGGAGTCACCTAGTGCAG” belongs 14400 fluorescence intensity (a.u.); to “TTTTTGGGTGGGAGTTGTATTTTTTTAACATGTGGGAAAACGGAGTCACCTAGTGCAG”, 21300 fluorescence intensity (a.u.); to “TTATTTCCGCAAATCGTTCGCTATCCGGTATATTTTTGCACGGAGTCACCTAGTGCAG”, 17300 fluorescence intensity (a.u.).
Turning to “ATCTCTGATCCGTCCAGTTGACCCAAAGCTAGAGTCTTTCCGGAGTCACCTAGTGCAG”, the binding signal was 10700 fluorescence intensity (a.u.).
In the case of “GTGGCGCGAGGGGAGGGAAGGGTAGGGCGGCGCGGCGGCGCGGAGTCACCTAGTGCAG”, the binding signal is 9730 fluorescence intensity (a.u.).
“GGTGGTTGGCGCGCGTTTTCTTGTGTGGTTTTTTGTGTCGCGGAGTCACCTAGTGCAG”: the binding signal is 14200 fluorescence intensity (a.u.).
Consider “GGTGGGCGGAGTGGGAGGGGAGGCATCGGCGCCTCGGTGGCGGAGTCACCTAGTGCAG”, for which the binding signal was 16800 fluorescence intensity (a.u.).
Take “GTTGGGCTTCCTTATTGGGTTGGGCTACCTGTCTGATTTTCGGAGTCACCTAGTGCAG”: the binding signal was 16600 fluorescence intensity (a.u.).
In the case of “GGTTGGCAGCGGCGGCGGAGGTGGGGAGAGGCGGGTGGTTCGGAGTCACCTAGTGCAG” it was 13600 fluorescence intensity (a.u.); in that of “GACCTTTGGGTAGGGGTGGGGATGGGGCGAAATTACTAAACGGAGTCACCTAGTGCAG”, 30300 fluorescence intensity (a.u.); in that of “GGTAAAATATGTGCTAAAAAGTCAACGGTGTCAAACATTTCGGAGTCACCTAGTGCAG”, 14400 fluorescence intensity (a.u.).
For “GACACTAATGTGTGTGAAGGGGAGATTGTTGAATGGTTCCCGGAGTCACCTAGTGCAG”, the binding signal is 65200 fluorescence intensity (a.u.).
Take “GGGCTTATTTTTTTTTTTTAACTTTGTTATGCTCTAGAAACGGAGTCACCTAGTGCAG”: the binding signal was 20100 fluorescence intensity (a.u.).
Take “CTTTAATTTTAATTAGAGTTTCTTGCATCGGTTTCCAATGCGGAGTCACCTAGTGCAG”: the binding signal is 27700 fluorescence intensity (a.u.).
Regarding “GTCGAGGCGGCGGCGGCGGGGCGCGGAGTGAGGTGGGTGCCGGAGTCACCTAGTGCAG”, the binding signal was 8640 fluorescence intensity (a.u.).
Turning to “AAGGGTGTATTTATTGGTGCAATAGCGTTTTTGTTTGACCCGGAGTCACCTAGTGCAG”, the binding signal was 8690 fluorescence intensity (a.u.).
To “TCTACGGGTATCCCGCGTCGACAATATTCCCATGCATTTACGGAGTCACCTAGTGCAG” belongs 10900 fluorescence intensity (a.u.).
With “AAACTGCACTACTTTATCTTGGTTGTCTTTAGCATAAGAACGGAGTCACCTAGTGCAG”, the binding signal is 12100 fluorescence intensity (a.u.).
As to “ACCTCTAACCGCCACTAGTTTTTTATACTCTTCTCTATAGCGGAGTCACCTAGTGCAG”, the binding signal was 8470 fluorescence intensity (a.u.).
As to “TTGTAGTACTAGGTCGTATCTAATACTAGTTGATTTTTTACGGAGTCACCTAGTGCAG”, the binding signal is 8190 fluorescence intensity (a.u.).
Regarding “AGATTTGACTATCCTGCTGGAATCCGGTAACAATTTTTCACGGAGTCACCTAGTGCAG”, the binding signal was 9560 fluorescence intensity (a.u.).
To “ACCCAATCTCAATTTGCCCTGTTGCCAACCCTAGTGATGACGGAGTCACCTAGTGCAG” belongs 8520 fluorescence intensity (a.u.); to “TATCTTTTTCTTTTTGGAGGTTTCGTTTTCTCTTGGTCAACGGAGTCACCTAGTGCAG”, 10400 fluorescence intensity (a.u.).
For “AATTGGGAAAATTGGAACCGTGCCACTCCATCATGTTTTCCGGAGTCACCTAGTGCAG”, the binding signal was 8210 fluorescence intensity (a.u.).
In the case of “ATCTGTAGTCCGTTGCTCTTCTCTCTCATATTTTATCTCGCGGAGTCACCTAGTGCAG”, the binding signal is 11700 fluorescence intensity (a.u.).
For the sequence “ATGTTTTAATTTTGGGCTTCTTTTTGTTTTGGGCTTTTATCGGAGTCACCTAGTGCAG”, the binding signal was 24300 fluorescence intensity (a.u.).
Regarding “TCCCGATATCATATTATAACCCTTCTAGAAATCTAATGTTCGGAGTCACCTAGTGCAG”, the binding signal is 8160 fluorescence intensity (a.u.).
Turning to “GGGCGACAAGCACGCGTATACCCATCTATCATCCCGCTCCCGGAGTCACCTAGTGCAG”, the binding signal is 8390 fluorescence intensity (a.u.).
Turning to “TAGTTTTCTCAGGTGTTTGGGAATTGGTTGGTGAAGATGACGGAGTCACCTAGTGCAG”, the binding signal is 9450 fluorescence intensity (a.u.).
